# Test results published in PubChem BioAssay (EPA / NIEHS).
# Calls of active or inactive are those of the source. Rule for the calls: active = hit-call score of the fitted dose curve at least 0.9, where 1 is the maximum; inactive = score below 0.9.
# How the values were obtained:
# [1] = target: Myc proto-oncogene protein (Homo sapiens) (UniProt P01106); experiment: ATG_Myc_CIS: Attagene CIS-FACTORIAL HepG2 Assay for human Myelocytomatosis (Myc) Proto-Oncogene Transcription Factor (AID 2282990); settings: HepG2, Attagene cis-reporter transcription factor activity; actives raise or lower the signal
# Chain of Myc proto-oncogene protein (Homo sapiens) (P01106 whole entry, looked up): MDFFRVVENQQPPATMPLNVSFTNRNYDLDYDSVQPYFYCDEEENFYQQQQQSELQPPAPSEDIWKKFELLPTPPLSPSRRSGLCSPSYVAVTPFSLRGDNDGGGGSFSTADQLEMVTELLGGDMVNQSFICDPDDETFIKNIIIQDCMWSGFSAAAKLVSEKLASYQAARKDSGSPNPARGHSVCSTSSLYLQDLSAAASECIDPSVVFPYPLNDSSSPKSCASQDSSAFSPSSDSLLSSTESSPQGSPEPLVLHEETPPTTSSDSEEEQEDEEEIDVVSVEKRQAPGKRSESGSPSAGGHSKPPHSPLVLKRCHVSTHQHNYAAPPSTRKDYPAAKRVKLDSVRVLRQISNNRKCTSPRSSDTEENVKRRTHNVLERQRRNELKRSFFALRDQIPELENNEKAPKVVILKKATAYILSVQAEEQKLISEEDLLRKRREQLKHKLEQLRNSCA
# Outline: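 HepG2, transient MRTU transfection (cis promoters, endogenous TFs); 24 h dosing; TriZol RNA → oligo(dT) RT → PCR → 6-FAM primer extension → HpaI cut → CE. Bidirectional fit vs DMSO.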
# [2] = ATG_NF_kB_CIS: Attagene CIS-FACTORIAL HepG2 Assay for human Nuclear Factor Kappa B (NF-kB) (AID 2282991); settings: HepG2 Attagene cis-factorial NF-kB reporter mRNA; actives raise or lower the signal
# Outline: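 Multiplexed cis-reporter assay in transiently transfected HepG2. 24 h treatment; RNA isolated, RT-PCR, labelled fragments resolved by CE. DMSO baseline.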
# [3] = ATG_NRF2_ARE_CIS: Attagene CIS-FACTORIAL HepG2 Assay for human Nuclear Factor Erythroid 2 Related Factor 2 (NFR2) response to Antioxidant Response Elements (ARE) (AID 2282992); settings: HepG2 Attagene ARE/NRF2 reporter, transcription factor activity; actives raise or lower the signal;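 for AC50: reporter mRNA level measured by RT-PCR and capillary electrophoresis fluorescence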
# Outline: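 HepG2 cells transiently transfected with multiplexed cis-element reporter constructs, 24 h after chemical dosing; reporter mRNA quantified by RT-PCR, fluorescent primer extension, HpaI digestion and capillary electrophoresis. Bidirectional fit relative to DMSO.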
# [4] = ATG_Oct_MLP_CIS: Attagene CIS-FACTORIAL HepG2 Assay for human Octamer-Binding Transcription Factor (Oct) (AID 2282993); settings: HepG2 Attagene cis-factorial Oct reporter, mRNA; actives raise or lower the signal
# Outline: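 Read-out: reporter mRNA via RT-PCR plus capillary electrophoresis of 6-FAM-labelled fragments. Transiently transfected HepG2, 24 h exposure, endogenous TF activity on cis elements. Gain or loss of signal fitted relative to DMSO.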
# [5] = target: Cellular tumor antigen p53 (Homo sapiens) (UniProt P04637); experiment: ATG_p53_CIS: Attagene CIS-FACTORIAL HepG2 Assay for human p53 Transcription Factor (AID 2282994); settings: HepG2 p53 cis-element reporter, Attagene mRNA; actives raise or lower the signal
# Chain of Cellular tumor antigen p53 (Homo sapiens) (P04637 whole entry, looked up): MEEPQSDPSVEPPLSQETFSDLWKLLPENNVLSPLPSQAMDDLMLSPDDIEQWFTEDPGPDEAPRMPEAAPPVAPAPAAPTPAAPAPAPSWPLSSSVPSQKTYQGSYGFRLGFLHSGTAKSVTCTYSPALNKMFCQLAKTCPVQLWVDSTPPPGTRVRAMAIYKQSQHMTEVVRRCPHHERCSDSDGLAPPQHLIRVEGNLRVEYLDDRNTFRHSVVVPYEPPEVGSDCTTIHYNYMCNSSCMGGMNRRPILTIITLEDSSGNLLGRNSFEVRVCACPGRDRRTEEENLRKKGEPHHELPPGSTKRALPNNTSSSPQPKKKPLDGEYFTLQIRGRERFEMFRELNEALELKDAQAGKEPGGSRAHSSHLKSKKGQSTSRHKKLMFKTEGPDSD
# Outline: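 HepG2 cells transiently transfected with cis-regulated multiple reporter transcription units, dosed 24 h. Reporter mRNA measured by RT-PCR, 6-FAM primer extension, HpaI digestion and capillary electrophoresis; bidirectional fit relative to DMSO.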
# [6] = BSK_3C_TissueFactor: BioMAP Diversity Plus: 3C Assay for Tissue Factor Biomarker Activity (AID 2282997); settings: BioMAP 3C HUVEC, tissue factor biomarker readout; actives raise or lower the signal
# Outline: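 Dosing of human umbilical vein endothelial cells preceded a 24 h incubation. Tissue Factor was then read by ELISA, with increases and decreases both scored relative to DMSO controls.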
# [7] = BSK_3C_uPAR: BioMAP Diversity Plus: 3C Assay for Urokinase-type plasminogen activator receptor (uPAR) Biomarker Activity (AID 2282998); settings: BioMAP 3C HUVEC, uPAR biomarker ELISA; actives raise or lower the signal
# Outline: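 HUVEC primary cells; 24 h post-dose; uPAR by ELISA; gain or loss of signal fitted bidirectionally vs DMSO baseline.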
# [8] = BSK_3C_VCAM1: BioMAP Diversity Plus: 3C Assay for Vascular cell adhesion molecule 1 (VCAM1) Biomarker Activity (AID 2282999); settings: BioMAP 3C HUVEC, VCAM1 ELISA, cytokine-stimulated; actives raise or lower the signal
# Outline: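 Endothelial cells from human umbilical vein are treated with test chemical. At 24 h, VCAM-1 is measured by ELISA, and responses in either direction are fitted relative to DMSO.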
# [9] = BSK_4H_Eotaxin3: BioMAP Diversity Plus: 4H Assay for Eotaxin 3 Biomarker Activity (AID 2283000); settings: primary human endothelial cells (HUVEC); actives raise or lower the signal;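 for outcome: CCL26 protein level quantified by ELISA in parallel with SRB cytotoxicity check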
# Outline: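 Human umbilical vein endothelial cells (BSK_4H system) dosed with test chemical; Eotaxin-3 (CCL26) measured by ELISA 24 h after dosing. Bidirectional curve fitting relative to DMSO negative control as baseline.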
SMILES,outcome [1],outcome [2],outcome [3],outcome [4],outcome [5],outcome [6],outcome [7],outcome [8],outcome [9],AC50 [3],AC50 [6],AC50 [7],AC50 [8],AC50 [9],AC50 [4],AC50 [5]
COc1cc(C=O)ccc1O,inactive,inactive,inactive,inactive,inactive,inactive,inactive,inactive,inactive,,,,,,,
O=[N+]([O-])C(CO)(CO)CO,inactive,inactive,inactive,inactive,inactive,inactive,inactive,inactive,inactive,,,,,,,
CCc1c(C(=O)NN2CCCCC2)nn(-c2ccc(Cl)cc2Cl)c1-c1ccc(Br)cc1,inactive,inactive,,inactive,inactive,,,,,1.53 µM (active),11.7 µM (active),6.7 µM (active),11.1 µM (active),8.48 µM (active),,
COCCOCCOC,inactive,inactive,inactive,inactive,inactive,inactive,inactive,inactive,inactive,,,,,,,
CNCc1cc(F)ccc1Oc1ccc(Cl)c(Cl)c1,inactive,inactive,inactive,inactive,inactive,,,inactive,inactive,,12.5 µM (active),30.9 µM (active),,,,
O=C(N[C@@H](Cc1ccccc1)[C@@H](O)C(=O)N1C[C@@H](O)[C@@H](O)C1)c1cc2cc(Cl)ccc2[nH]1,inactive,inactive,,inactive,inactive,inactive,inactive,inactive,inactive,91.9 µM (active),,,,,,
CN[C@H]1CC[C@@H](c2ccc(Cl)c(Cl)c2)c2ccc(S(N)(=O)=O)cc21,inactive,inactive,inactive,inactive,inactive,,,,,,33.4 µM (active),14.3 µM (active),30.4 µM (active),15.2 µM (active),,
Nc1ccccc1N,inactive,inactive,,,,inactive,,,inactive,9.26 µM (active),,4.58 µM (active),11 µM (active),,29 µM (active),32.4 µM (active)
CCCCCCC(=O)OCC,inactive,inactive,inactive,inactive,inactive,inactive,inactive,inactive,inactive,,,,,,,
Nc1ccc(S(=O)(=O)c2ccc(N)cc2)cc1,inactive,inactive,inactive,inactive,inactive,inactive,inactive,inactive,inactive,,,,,,,
Cc1ccc(N(C)C)cc1,inactive,inactive,inactive,inactive,inactive,inactive,inactive,inactive,inactive,,,,,,,
